# Test results from PubChem BioAssay (EPA / NIEHS).
# Several values for one entry are separate records, joined by “and”; a condition that tells them apart may be missing. Equal entries are not always repeated. Inconclusive results are not listed. More than one record can exist for a structure, and the calls need not agree. Activity calls are given as the source filed them. How the source made its calls, unless noted: active means hit-call score of the fitted dose curve at least 0.9, where 1 is the maximum; inactive means score below 0.9.
# Key:
# [1] = BSK_BT_PBMCCytotoxicity: PBMC Cytotoxicity Assessment in the BioMAP Diversity Plus: BT Assay (AID 2284225); details: primary human B cells with PBMC;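 further: PBMC viability measured by Alamar Blue dye reduction fluorescence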
# Summary of the method: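 Viability by Alamar Blue reduction (6 h, ex/em 546/580 nm) after 90 h culture of SEB/TSST-1-activated PBMC (20 ng/mL each) given compound 1 h before activation. DMSO served as baseline for curve fitting.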
# [2] = read-out: Secreted IgG (sIgG), gene 3500; assay: BSK_BT_sIgG: BioMAP Diversity Plus: BT Assay for Secreted IgG (sIgG) Biomarker Activity (AID 2284226); details: primary human B cells with PBMC
# Summary of the method: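 ELISA quantitation of secreted IgG from human B cells co-cultured with PBMC, sampled 24 h post-dosing. Values fitted relative to DMSO vehicle as baseline, positive fitting direction.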
# [3] = BSK_BT_Bcell_Proliferation: Viability Assessment in the BioMAP Diversity Plus: BT Assay for B cell Proliferation (AID 2284227); details: primary human B cells with PBMC
# Summary of the method: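 Human B cell/PBMC co-culture; test chemical added; 72 h; TCA fix (10%), 0.1% SRB stain, A560 for total protein as a proliferation read-out; positive-direction fit vs DMSO baseline.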
# [4] = TAMU_PeakParms_SingleDonor1434_Chronotropy: Texas A&M University (TAMU) 1.5-hr Human Induced Pluripotent Stem Cell (iPSC)-derived Cardiomyocytes Calcium (Ca+2) Flux Assay for Cardiotoxicity: Chronotropy (changes in peak frequency) (AID 2284217); details: actives raise or lower the signal
# Summary of the method: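 Beat rate, as mean Ca2+-flux peak frequency, was read from donor 1434 iPSC cardiomyocytes 90 min after exposure to 0.2–100 uM test chemical (0.5% DMSO). Wells that stopped beating were excluded; EC05 from bidirectional DMSO-referenced fitting.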
# [5] = UKN4_HCS_LUHMES_neurite_outgrowth: University of Konstanz (UKN) Leist Lab Neurite Outgrowth Assay in human LUHMES cells (UKN4) (AID 2284206); details: actives raise or lower the signal
# Summary of the method: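 After 24 h compound treatment beginning shortly after replating of 2-day-differentiated LUHMES cells, calcein-AM and H-33342 live staining allowed high-content imaging of neurite area and viability. Fitted bidirectionally against DMSO.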
# [6] = IUF_NPC1b_proliferation_BrdU_72hr: Leibniz Research Institute for Environmental Medicine (IUF) 72-hour Neural Progenitor Cell Bromodeoxyuridine (BrdU) Proliferation Assay (NPC1b) (AID 2284207)
# Summary of the method: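 Neural progenitor spheres of human fetal origin are treated for three days; BrdU added for the last 16 h is quantified by luminescence ELISA, with DMSO as baseline and EGF/FGF omission as positive control.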
# [7] = IUF_NPC1a_proliferation_area_72hr: Leibniz Research Institute for Environmental Medicine (IUF) 72-hour Neural Progenitor Cell Proliferation Area Assay (NPC1a) (AID 2284208)
# Summary of the method: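 Proliferation is scored as sphere area gain in primary human fetal neural progenitors treated for 72 h in EGF/FGF-containing medium. Viability, LDH and BrdU readouts come from the same wells.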
# [8] = IUF_NPC1_viability_72hr: Viability Assessment at 72 hours in the Leibniz Research Institute for Environmental Medicine (IUF) Neural Progenitor Cell Proliferation Assay (NPC1) (AID 2284209)
# Summary of the method: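 Viability was measured by resazurin-to-resorufin fluorescence (alamar blue) after 72 h of continuous exposure without compound renewal. Each well held one hNPC sphere (gestational week 16-19 fetal cortex, 0.25-0.35 mm) cultured in EGF/FGF proliferation medium at 37C and pH 7.2-7.6.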
# [9] = CCTE_Mundy_HCI_Cortical_Synap_Neur_Matur_NeuriteSpotCountPerNeuriteLength: CCTE's Synaptogenesis and Neurite Maturation Assay in rat cortical cells for Neurite Spot Count per Neurite Length, Mundy Lab (AID 2284210)
# Summary of the method: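 Neurite-associated synapse density (synaptophysin puncta per unit neurite length) is measured by fluorescence high-content imaging in rat cortical cultures treated from DIV 7 and fixed at DIV 12, with DMSO as negative control.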
# [10] = CCTE_Mundy_HCI_Cortical_NOG_NeuriteLength: CCTE's Neurite Outgrowth Assay in rat cortical cells for Neurite Length, Mundy Lab (AID 2284213);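 on AC50: neurites imaged about 48 to 50 h after chemical exposure began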
# Summary of the method: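 First, rat primary cortical cells were plated and, 2 h later, given test chemical as a 1/10 dilution. Finally, βIII-tubulin immunostaining enabled automated imaging of neurite length.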
# [11] = CCTE_Mundy_HCI_Cortical_Synap_Neur_Matur_NeuriteSpotCountPerNeuron: CCTE's Synaptogenesis and Neurite Maturation Assay in rat cortical cells for Neurite Spot Count per Neuron Count, Mundy Lab (AID 2284215)
# Summary of the method: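 Synapse density is scored as synaptophysin spots along neurites per neuron in fixed rat cortical neurons, measured at DIV 12 after chemical dosing at DIV 7. DMSO is the negative control and activity baseline.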
# [12] = CCTE_Mundy_HCI_Cortical_Synap_Neur_Matur_SynapseCount: CCTE's Synaptogenesis and Neurite Maturation Assay in rat cortical cells for Synapse Count, Mundy Lab (AID 2284218)
# Summary of the method: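 High-content imaging of synaptophysin puncta per MAP2-positive neuron (Hoechst nuclei) in rat cortical cells exposed DIV 7–12 after glial arrest with AraC at DIV 5; decrease relative to DMSO scored.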
# [13] = CCTE_Mundy_HCI_hN2_NOG_NeuriteCount: CCTE's Neurite Outgrowth Assay in human hN2 cells for Neurite Count, Mundy Lab (AID 2284219; active means hit-call score of the fitted dose curve at least 0.9, where 1 is the maximum)
# Summary of the method: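 In this morphology assay, hNP1-derived neurons received test chemical 2 h post-plating and were fixed two days later in warm paraformaldehyde/sucrose containing Hoechst 33342. Neurites, labelled by rabbit anti-βIII-tubulin (1:800) and Alexa Fluor-488 (1:500), were counted automatically.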
# [14] = CCTE_Mundy_HCI_hN2_NOG_NeuriteLength: CCTE's Neurite Outgrowth Assay in human hN2 cells for Neurite Length, Mundy Lab (AID 2284220; active means hit-call score of the fitted dose curve at least 0.9, where 1 is the maximum)
# Summary of the method: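 Using βIII-tubulin immunofluorescence and Hoechst nuclear counterstain, this component quantifies neurite length in hNP1-derived neurons.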
# [15] = CCTE_Mundy_HCI_Cortical_Synap_Neur_Matur_CellBodySpotCount: CCTE's Synaptogenesis and Neurite Maturation Assay in rat cortical cells for Cell Body Spot Count, Mundy Lab (AID 2284223)
# Summary of the method: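 Synapse number at neuronal cell bodies was quantified as synaptophysin puncta per neuron in rat cortical cultures exposed from DIV 7 to DIV 12. Values were normalised to DMSO.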
# [16] = CCTE_Mundy_HCI_Cortical_Synap_Neur_Matur_BPCount: CCTE's Synaptogenesis and Neurite Maturation Assay in rat cortical cells for Branch Point Count, Mundy Lab (AID 2284211)
# Summary of the method: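 HCI read-out of branch points from MAP2/synaptophysin/Hoechst immunofluorescence; rat cortical cultures, AraC DIV 5, dosing DIV 7, fixed DIV 12; fit in positive direction vs DMSO baseline.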
# [17] = CCTE_Mundy_HCI_Cortical_NOG_NeuriteCount: CCTE's Neurite Outgrowth Assay in rat cortical cells for Neurite Count, Mundy Lab (AID 2284212);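 further: cells fixed about two days after chemical exposure began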
# Summary of the method: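 Rat cortical primary cells; compound added 2 h post-plating, 1/10 dilution of working solution. Anti-betaIII-tubulin/AF488 ICC; ArrayScan neurite count vs DMSO.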
# [18] = CCTE_Mundy_HCI_Cortical_Synap_Neur_Matur_NeuriteLength: CCTE's Synaptogenesis and Neurite Maturation Assay in rat cortical cells for Neurite Length, Mundy Lab (AID 2284214)
# Summary of the method: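 Neurite length quantified by automated high-content imaging of MAP2, synaptophysin and Hoechst staining. Rat cortical cells received chemical from DIV 7 to DIV 12 […], glial growth arrested by AraC at DIV 5; DMSO baseline.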
# [19] = CCTE_Mundy_HCI_Cortical_Synap_Neur_Matur_NeuriteCount: CCTE's Synaptogenesis and Neurite Maturation Assay in rat cortical cells for Neurite Count, Mundy Lab (AID 2284222)
# Summary of the method: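 Rat cortical neurons, 96-well; AraC DIV 5; chemical + media change DIV 7; end DIV 12. Fix PFA/Hoechst, anti-MAP2 + anti-synaptophysin IF. HCI neurite count vs DMSO baseline.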
# [20] = CCTE_Mundy_HCI_hNP1_Pro_ResponderAvgInten: CCTE's Proliferation Assay in human neuroprogenitor cells, Mundy Lab (AID 2284224; active means hit-call score of the fitted dose curve at least 0.9, where 1 is the maximum;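 further: human neural progenitor cells hNP1 derived from WA09 embryonic stem cells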)
# Summary of the method: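 Human neuroprogenitors (hNP1, WA09 lineage) receive test chemical after 40 to 44 hours of attachment. A four-hour BrdU pulse begins twenty hours later, followed by fixation and high content imaging; signal is referenced to DMSO controls.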
smiles,measurement,setting,value
NCC(F)(F)C(F)(F)C(F)(F)C(F)(F)C(F)(F)C(F)(F)C(F)(F)F,outcome,[1],inactive
same,outcome,[2],inactive
same,outcome,[3],inactive
OCCC(F)(F)C(F)(F)C(F)(F)C(F)(F)C(F)(F)C(F)(F)F,AC50,[1],30 µM (active)
same,outcome,[1],inactive
same,outcome,[2],inactive
same,outcome,[3],inactive
CCCCCCCCCCCCCC[N+](C)(C)C,AC50,[1],11.5 µM (active)
same,AC50,[2],45.3 nM (active)
same,AC50,[3],2.81 µM (active)
c1ccc2c(c1)Cc1ccccc1-2,AC50,[4],50 µM (active)
CC1=C(/C=C/C(C)=C/C=C/C(C)=C/C(=O)O)C(C)(C)CCC1,AC50,[5],29.8 µM (active)
same,AC50,[6],1.67 µM (active)
same,AC50,[7],4.35 µM (active)
same,outcome,[8],inactive
same,outcome,[9],inactive
same,AC50,[10],6.25 µM (active)
same,outcome,[11],inactive
same,outcome,[12],inactive
same,AC50,[13],12.1 µM (active)
same,AC50,[14],0.417 µM (active)
same,outcome,[15],inactive
c1ccc2cc3c(ccc4ccccc43)cc2c1,outcome,[4],inactive
c1ccc2c(c1)ccc1ccccc12,outcome,[4],inactive
C[C@@H]1C[C@H]2[C@@H]3CCC4=CC(=O)C=C[C@]4(C)[C@@]3(F)[C@@H](O)C[C@]2(C)[C@@]1(O)C(=O)COP(=O)(O)O,AC50,[1],0.485 µM (active)
same,outcome,[1],inactive
same,outcome,[2],inactive
same,outcome,[3],inactive
CC#C[C@]1(O)CC[C@H]2[C@@H]3CCC4=CC(=O)CCC4=C3[C@@H](c3ccc(N(C)C)cc3)C[C@@]21C,AC50,[5],10 µM (active)
same,AC50,[6],5 µM (active)
same,outcome,[7],inactive
same,outcome,[8],inactive
same,AC50,[9],25.7 µM (active)
same,AC50,[16],18.4 µM (active) and 27.4 µM (active)
same,AC50,[17],62 µM (active) and 24.4 µM (active)
same,AC50,[10],50 µM (active) and 23.6 µM (active)
same,AC50,[18],15.9 µM (active) and 27.7 µM (active)
same,AC50,[11],13.3 µM (active) and 25.5 µM (active)
same,AC50,[4],0.216 µM (active)
same,AC50,[12],13.3 µM (active) and 25.1 µM (active)
same,AC50,[19],17.9 µM (active) and 23.1 µM (active)
same,AC50,[15],16.7 µM (active) and 24.8 µM (active)
same,AC50,[20],18 µM (active) and 23.2 µM (active)
C=C(C)C(=O)OCCC(F)(F)C(F)(F)C(F)(F)C(F)(F)C(F)(F)C(F)(F)F,outcome,[20],inactive
same,outcome,[1],inactive
same,outcome,[2],inactive
same,outcome,[3],inactive
OCCC(F)(F)C(F)(F)C(F)(F)C(F)(F)C(F)(F)C(F)(F)C(F)(F)C(F)(F)F,outcome,[20],inactive
same,AC50,[1],43.4 µM (active) and 40.7 µM (active)
same,AC50,[2],50.6 µM (active) and 53.6 µM (active)
same,AC50,[3],45.1 µM (active) and 45.8 µM (active)
FC(F)(I)C(F)(F)C(F)(F)C(F)(F)C(F)(F)C(F)(F)I,AC50,[1],25.6 µM (active) [middle of 5 runs]
same,AC50,[3],20.6 µM (active) [middle of 5 runs]
CN1CCC[C@H]1c1cccnc1,outcome,[5],inactive
same,outcome,[6],inactive
same,outcome,[7],inactive
same,outcome,[8],inactive
same,outcome,[9],inactive
same,outcome,[10],inactive
same,outcome,[18],inactive
same,outcome,[11],inactive
same,outcome,[12],inactive
same,outcome,[14],inactive
same,outcome,[15],inactive
